PubChem BioAssay (NCATS)
Inconclusive results are not listed. Unmarked numbers belong to inactive results. The source made the active and inactive calls. The call rests on the fitted dose curve; in most records, active means well fitted curve in the direction sought with a large enough effect; inconclusive means small, poorly fitted or top-dose-only effect, or another doubt; inactive means no such curve, though single readings can be large; an effect the other way counts as inactive or inconclusive. Where a SMILES comes first, the peptide text is derived from it. Bridges are numbered along the chain shown (N, C = ends). [ ]: non-standard residue; d: D form. The star is where a group is joined. Dab(CH2SO3H) = N[C@@H](CCNCS(=O)(=O)O)C(=O)O; X3 = CC[C@@H](C)CCCCC(=O)*; Dab = NCC[C@H](N)C(=O)O

Assay: P-glycoprotein substrates identified in KB-3-1 adenocarcinoma cell line, qHTS therapeutic library screen (AID 1346986); further: nearly all actives have a fitted effect of over 60% in size
Conditions: KB-3-1 parental cells viability, CellTiter-Glo, 72 h; series mostly up to 44.5 µM; activity change, negative = cytotoxicity: at the top concentration
Summary of the method: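 Resistance attributable to P-gp was assessed by comparing AC50 in KB-8-5-11 with parental KB-3-1 and by tariquidar reversal. Cells were exposed 72 h and viability read by CellTiter-Glo.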

SMILES | outcome
O=C(O)CCc1cccc(O[C@@H]2O[C@H](CO)[C@@H](O)[C@H](O)[C@H]2O)c1O | inactive
CCCC(N[C@@H](C)C(=O)N1[C@H](C(=O)O)C[C@@H]2CCCC[C@@H]21)C(=O)OCC (some centres not stated) | inactive
C[C@@H]1O[C@@H](O[C@H]2[C@H](OC(C#N)c3ccc(O)cc3)O[C@H](CO)[C@@H](O)[C@@H]2O)[C@H](O)[C@H](O)[C@H]1O (some centres not stated) | inactive [at 17.4 µM]
CNC(=O)c1ccc2cc([C@@]3(O)CCn4cncc43)ccc2c1 | inactive
COc1cc(CCc2ccccc2)c(C(=O)O)c2c1CC(C(C)(C)O)O2 (configuration not stated) | inactive
COc1cc(C(O)C(CO)Oc2ccc(CCCO[C@@H]3O[C@@H](C)[C@H](O)[C@@H](O)[C@H]3O)cc2OC)ccc1O (some centres not stated) | inactive [at 17.4 µM]
CCC1CC2C(C)=CC3CCCCC3C2(C)C2(OC(=O)C(C)(O)OC2=O)O1 (configuration not stated) | inactive

Assay: P-glycoprotein substrates identified in KB-8-5-11 adenocarcinoma cell line, qHTS therapeutic library screen (AID 1346987); further: nearly all actives have a fitted effect of over 65% in size; further: potency means the concentration at half of the fitted maximal effect; on activity change, negative = cytotoxicity: on the % scale 0 is the no-effect control and ±100 the full control effect
Conditions: KB-8-5-11 (P-gp overexpressing) viability, CellTiter-Glo, 72 h; series mostly up to 44.5 µM; activity change, negative = cytotoxicity: at the top concentration
Summary of the method: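 Steps: plate 500 KB-8-5-11 cells/well in DMEM + 10% FCS (colchicine removed); pin compounds in dose-response; incubate 72 h, 37 degree C, 5% CO2; add CellTiter-Glo, 5 min; read luminescence.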

SMILES | outcome | activity change, negative = cytotoxicity | Potency
O=C(O)c1cnn(-c2nc3cc(OC(F)(F)F)c(Cl)cc3[nH]2)c1 | inactive |  | 
CCOC(=O)N1CCC(NCCNC(=O)c2ccccc2C)CC1 |  | 6.24% | 
CC(C)NCC1CCc2cc(CO)c([N+](=O)[O-])cc2N1 (configuration not stated) |  | -0.942% [at 17.3 µM] | 
C=C1CCC2C(C)(C(=O)O)CC(O)CC2(C)C1CC/C(C)=C/C(=O)O (configuration not stated) |  | 6.48% | 
O=C(O)CCc1cccc(O[C@@H]2O[C@H](CO)[C@@H](O)[C@H](O)[C@H]2O)c1O | inactive |  | 
CCOC(=O)[C@H](CCc1ccccc1)CC1(C(=O)N[C@H]2CCc3ccccc3N(CC(=O)O)C2=O)CCCC1 | inactive |  | 
CN1C(=O)c2ccccc2NC(=O)[C@]12O[C@@H]2c1cccc(O)c1 |  | 8.4% | 
CCCC(N[C@@H](C)C(=O)N1[C@H](C(=O)O)C[C@@H]2CCCC[C@@H]21)C(=O)OCC (some centres not stated) | inactive |  | 
C=C1CCC2C(OC(=O)C2(O)COC(C)=O)C2C(=C)C(O)CC12 (configuration not stated) | inactive |  | 
C[C@@H]1O[C@@H](O[C@H]2[C@H](O[C@H]3CO[C@@H](O[C@H]4CC[C@@]5(C)C(CC[C@]6(C)C5CC[C@]57OC[C@@]8(CC[C@](C)(CO)CC85)[C@H](O)C[C@]76C)C4(C)C)[C@H](O[C@@H]4O[C@H](CO)[C@@H](O)[C@H](O)[C@H]4O)[C@H]3O)O[C@H](CO)[C@@H](O)[C@@H]2O)[C@H](O)[C@H](O)[C@H]1O (some centres not stated) |  | 8.31% [at 9.29 µM] | 
COc1cc(NC(=O)c2ccccn2)ccc1Cl | inactive |  | 
C[C@]12C=CC(=O)N[C@@H]1CC[C@@H]1[C@@H]2CC[C@]2(C)[C@@H](C(=O)Nc3cc(C(F)(F)F)ccc3C(F)(F)F)CC[C@@H]12 |  | -24% | 
CC(=O)OCC(=O)O[C@@H]1[C@H]2[C@@H](OC(=O)c3ccccc3)[C@@H](C)C[C@]2(O)[C@H](OC(C)=O)C2(C)[C@H]3CC(C)(C)C(=O)[C@@H]3CC1(OC(C)=O)[C@@H]2OC(C)=O (some centres not stated) |  | -14.7% [at 17.3 µM] | 
C[C@@H]1O[C@@H](O[C@H]2[C@H](OC(C#N)c3ccc(O)cc3)O[C@H](CO)[C@@H](O)[C@@H]2O)[C@H](O)[C@H](O)[C@H]1O (some centres not stated) | inactive [at 17.3 µM] |  | 
C=C1CCC2C(C)(C)C(O)CCC2(C)C1CCC(C)CCOC(=O)CCC(=O)O (configuration not stated) | inactive [at 17.3 µM] |  | 
COc1cc(/C=C/C(=O)OC2[C@H](O)CC(O)(C(=O)O)C[C@H]2O)ccc1O (some centres not stated) | inactive |  | 
CC(C)=CC/C=C(/C)[C@H]1CC[C@]2(C)[C@@H]1[C@H](O)CC1[C@@]3(C)CC[C@H](O)C(C)(C)[C@@H]3[C@@H](O[C@@H]3O[C@H](CO)[C@@H](O)[C@H](O)[C@H]3O[C@@H]3O[C@@H](C)[C@H](O)[C@@H](O)[C@H]3O)C[C@]12C (some centres not stated) | inactive [at 17.3 µM] |  | 
CNC(=O)c1ccc2cc([C@@]3(O)CCn4cncc43)ccc2c1 | inactive |  | 
C=C1CC/C=C(/CO)C(=O)C[C@@H]2[C@@H]1CC2(C)C | inactive |  | 
C#C[C@]1(O)CC[C@H]2[C@@H]3CCC4=C/C(=N/O)CC[C@@H]4[C@H]3CC[C@@]21CC |  |  | 5.8 µM (active)

SMILES | outcome | activity change, negative = cytotoxicity | Potency
CC1(C)CC2C(O)C3=C(CC(C)(O)C2C1)C(=O)OC3O (configuration not stated) |  | 0.194% | 
COc1cc(CCc2ccccc2)c(C(=O)O)c2c1CC(C(C)(C)O)O2 (configuration not stated) |  | 5.26% | 
CC(=O)c1c(C)cc(O[C@@H]2O[C@H](CO)[C@@H](O)[C@H](O)[C@H]2O)cc1O | inactive |  | 
CCN(CC)CCOc1ccc(-c2nc3cc(Cl)ccc3s2)cc1 |  |  | 18.4 µM (active)
CC(C)(O)c1ccc2c(c1)C(=O)CC1[C@](C)(CO)CCC[C@]21C (some centres not stated) |  | 3.32% | 
C=C1CC[C@@H]2[C@](C)(CO[C@@H]3O[C@H](CO)[C@@H](O)[C@H](O)[C@H]3O)CCC[C@@]2(C)[C@@H]1CCC1=CCOC1=O | inactive [at 17.3 µM] |  | 
CC(=O)OC1C(O)CC(O[C@@H]2O[C@H](CO)[C@@H](O)[C@H](O)[C@H]2O)C2CCC3C(=O)OC(c4ccoc4)CC3(C)C21 (some centres not stated) |  | 8.86% [at 17.3 µM] | 
OCCO[C@@H]1[C@@H](O)[C@H](O)[C@@H](CO)O[C@@H]1O |  | 6.25% | 
CCNC(=O)[C@@H]1CCCN1C(=O)[C@H](CCCN=C(N)N)NC(=O)[C@H](CC(C)C)NC(=O)[C@@H](C)NC(=O)[C@H](Cc1ccc(O)cc1)NC(=O)[C@H](CO)NC(=O)[C@H](Cc1c[nH]c2ccccc12)NC(=O)[C@H](Cc1cnc[nH]1)NC(=O)[C@@H]1CCC(=O)N1 |  | 9.39% [at 17.3 µM] | 
CCCC1=CC2=C(CO1)C(=O)C(C)(OC(=O)c1c(C)cc(OC)cc1O)C(O)C2 (configuration not stated) |  | -1.99% [at 17.3 µM] | 
COc1cc(C(O)C(CO)Oc2ccc(CCCO[C@@H]3O[C@@H](C)[C@H](O)[C@@H](O)[C@H]3O)cc2OC)ccc1O (some centres not stated) | inactive [at 17.3 µM] |  | 
O=C1C(=O)c2ncccc2-c2cccnc21 |  |  | 1.16 µM (active)
O=C(Nc1cccc(C(F)(F)F)c1)c1cc(Br)cc(Br)c1O |  |  | 1.3 µM (active)
COC(=O)C1=C[C@@H](O)[C@@H](O)[C@H](O[C@@H]2O[C@H](COC(=O)/C=C/c3ccccc3)[C@@H](O)[C@H](O)[C@H]2O)C1 |  | 5.89% [at 17.3 µM] | 
CCC1CC2C(C)=CC3CCCCC3C2(C)C2(OC(=O)C(C)(O)OC2=O)O1 (configuration not stated) | inactive |  | 
C/C=C(\C)C(=O)OC[C@H]1O[C@H](O[C@H]2O[C@H](CO)[C@@H](OC(=O)/C(C)=C/C)[C@H](O)[C@H]2O[C@@H]2O[C@H](CO)[C@@H](O)[C@H](O)[C@H]2O)[C@H](O[C@@H]2O[C@H](CO)[C@@H](O)[C@H](O)[C@H]2O)[C@@H](O)[C@@H]1O | inactive [at 9.29 µM] |  | 
CC[C@@H](C)CCCCC(=O)N[C@@H](CCNCS(=O)(=O)O)C(=O)N[C@H](C(=O)N[C@@H](CCNCS(=O)(=O)O)C(=O)N[C@H]1CCNC(=O)[C@H]([C@@H](C)O)NC(=O)[C@H](CCNCS(=O)(=O)O)NC(=O)[C@H](CCNCS(=O)(=O)O)NC(=O)[C@H](CC(C)C)NC(=O)[C@@H](CC(C)C)NC(=O)[C@H](CCNCS(=O)(=O)O)NC1=O)[C@@H](C)O (X3-[Dab(CH2SO3H)]T[Dab(CH2SO3H)][Dab][Dab(CH2SO3H)][dL]L[Dab(CH2SO3H)][Dab(CH2SO3H)]T; lactam 4-C) |  | 0.693% | 
c1ccc(Cc2ncc3c(n2)CCNCC3)cc1 | inactive |  | 
C=C(C)[C@@H]1CC[C@](C)(O)[C@@H](OC(=O)c2ccccc2)C1 |  | -8.95% | 
CC1(C)CCCC2(C)C1C(O)C=C(CO)C2(O)C(=O)O (configuration not stated) |  | 8.34% | 
